± gives the uncertainty stated by the source.
Columns and labels:
[1] = system: FLX1; assay: cell viability z-score within plate (CellTiter-Glo), mean of 3 biological replicates; higher = higher viability relative to plate (less growth inhibition); details: 2 µM; time (hr): 120
Procedure: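 FLX1 fibrolamellar carcinoma cells (DNAJB1-PRKACA fusion), 600 cells/well in 384-well plates, treated with a Selleck kinase inhibitor library (L1200) at 2 uM for 5 days (120 hr); viability by CellTiter-Glo. A z-score was computed within each plate and averaged over three biological replicates.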

[2] = system: FLX1 + dox-induced PRKAR1A G325D; assay: difference in log2 fold change of viability vs plate median (dox-induced PRKAR1A G325D minus uninduced); higher = compound less effective when PKA is inhibited; details: concentration: not stated (2 or 5 uM); 5 days
Procedure: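 For each plate a log2 fold change vs the plate median was derived, and the values without dox were subtracted from those with dox, averaged over three biological replicates.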

SMILES | cell viability z-score within plate [1] | difference in log2 fold change of viability [2]
CC(C)n1nc(-c2cc3cc(O)ccc3[nH]2)c2c(N)ncnc21 [Torkinib (PP242)] | -0.546 ± 0.32 | 0.611
Cc1cc(O)c2c(c1)C(=O)c1cccc(O)c1C2=O [Chrysophanic Acid] | 0.539 ± 0.3 | 0.0332
Cc1ccc(NC(=O)c2cccc(C(C)(C)C#N)c2)cc1Nc1ccc2ncn(C)c(=O)c2c1 | -1.84 ± 0.14 | 0.173
Cc1cc(Nc2nc(N[C@@H](C)c3ncc(F)cn3)ncc2Cl)[nH]n1 | -0.166 ± 0.46 | -1.58
Nc1nc(N)c2nc(-c3cccc(O)c3)c(-c3cccc(O)c3)nc2n1 | 0.649 ± 0.23 | 0.117
c1cncc(CN2CCC(n3ncc4c(N5CCOCC5)nc(-c5ccc6[nH]ccc6c5)nc43)CC2)c1 | 0.437 ± 0.062 | -1.08
Cc1ccc(C(=O)Nc2cccc(C(F)(F)F)c2)cc1Nc1nc(-c2cccnc2)nc2c1cnn2C | -0.436 ± 0.34 | 0.868

— the supplement of paper PMC9925115
